Where two headings read alike, the source gives them in different places. In all, about 13,000 compounds went through this assay and about 3,200 (25%) showed an effect of 50% or more. This is one part of the list.
System: P. falciparum stage V gametocytes
Parameters: BacTiter-Glo ATP luminescence viability of purified stage V gametocytes in 384-well plates, per cent inhibition versus DMSO

Structure (SMILES)	% Inhibition (48 h, 5 µM; inhibitor)	% Inhibition (48 h, 5 µM, inhibitor)
CN(C)CCC(=O)c1ccccc1 [TCMDC-125532]	42.07%	
Cc1ccc(CC(C)NCC(O)c2cccc(C(F)(F)F)c2)cc1F (stereo not drawn) [TCMDC-131520]	16.03%	
O=C(c1ccco1)c1cn(CCOc2ccccc2)c2ccccc12 [TCMDC-124426]	-19.68%	
COc1ccc(OCCn2cc(C(=O)c3ccco3)c3ccccc32)cc1 [TCMDC-124425]	55.18%	
Cc1ccc(CC(C)NCC(O)c2cccc(Cl)c2)cc1F (stereo not drawn) [TCMDC-131522]	25.69%	
CC[C@H]1CN2CCc3cc(OC)c(OC)cc3[C@@H]2C[C@@H]1C[C@H]1NCCc2c1cc(OC)c(O)c2I [TCMDC-131829]	88.82%	
CC[C@H]1CN2CCc3cc(OC)c(OC)cc3[C@@H]2C[C@@H]1C[C@H]1NCCc2c1cc(OC)c(OC)c2Br [TCMDC-131803]	73.47%	
CC[C@H]1CN2CCc3cc(OC)c(OC)cc3[C@@H]2C[C@@H]1C[C@H]1NCCc2c1cc(OC)c(O)c2Cl [TCMDC-131802]	83.05%	
COc1ccc(NC(=O)NCC2CCCN(CCCCCNC(=O)/C=C/c3ccc(Cl)c(Cl)c3)C2)c(OC)c1 (stereo not drawn) [TCMDC-139520]	-54.43%	
Cc1ccc(CC(C)NC[C@H](O)c2cccc(Cl)c2)cc1 (stereo partly drawn) [TCMDC-131434]		17.71%
Cc1ccc(CC(C)NCC(O)c2cccc([N+](=O)[O-])c2)cc1 (stereo not drawn) [TCMDC-131459]	42.66%	
CC(O)C1CCCCN1C(=O)c1cccc(-c2ccc(-c3nc4cc(F)ccc4[nH]3)cc2)c1 (stereo not drawn) [TCMDC-132337]	-4.748%	
CC(Cc1ccc(C(C)(C)C)cc1)NCC(O)c1ccccc1 (stereo not drawn) [TCMDC-131461]	-2.665%	
COc1cccc(CC(C)NCC(O)c2cccc(Cl)c2)c1 (stereo not drawn) [TCMDC-131508]	-2.665%	
COc1ccc(CC(C)NCC(O)c2cccc(C(F)(F)F)c2)cc1 (stereo not drawn) [TCMDC-131471]	20%	
Cc1c(C(=O)N[C@@H](C)c2ccccc2)c2cc(O)c(Br)cc2n1C1CCCCC1 [TCMDC-135454]	-62.04%	
COc1c(F)cc(CC(C)NCC(O)c2cccc(Cl)c2)cc1F (stereo not drawn) [TCMDC-131518]	14.1%	
N=c1c2c(n(Cc3ccc(Cl)cc3Cl)c3c1CCC3)CCCC2 [TCMDC-125310]	74.48%	
COc1ccc(NC(=S)NC(NC(=O)CF)C(Cl)(Cl)Cl)cc1[N+](=O)[O-] (stereo not drawn) [TCMDC-124240]	-10.17%	
CCC1=C[C@@H]2CN(C1)Cc1c([nH]c3ccccc13)[C@@](C(=O)OC)(c1cc3c(cc1OC)N(C)[C@H]1[C@@](O)(C(=O)OC)[C@H](O)[C@]4(CC)C=CCN5CC[C@]31[C@@H]54)C2 [TCMDC-137769]	33.28%	
Cl.c1ccc2c(NCCCCCCNc3c4ccccc4nc4ccccc34)c3ccccc3nc2c1 [TCMDC-124285]	125.5%	

Structure (SMILES)	% Inhibition (48 h, 5 µM; inhibitor)	% Inhibition (48 h, 5 µM, inhibitor)
Cl.c1ccc2c(NCCCCCCCCCNc3c4ccccc4nc4ccccc34)c3ccccc3nc2c1 [TCMDC-124286]	134.6%	
C#CCN1CCC2=C(C1)c1c(O)cc(C(C)C(C)CCc3ccc(F)cc3)cc1OC2(C)C (stereo not drawn) [TCMDC-125707]	-44.99%	
Cc1ccc(CC(C)NCC(O)c2cccc(C(F)(F)F)c2)cc1 (stereo not drawn) [TCMDC-131476]		12.88%
COc1cc2c(cc1OC)CN(CCCCNC(=O)c1ccc(NC(=O)c3cc(Cl)cc(Cl)c3)cc1)CC2 [TCMDC-138217]	-10.96%	
COc1ccc(CC(C)NCC(O)c2cccc(C(F)(F)F)c2)cc1F (stereo not drawn) [TCMDC-131490]	18.55%	
C=Cc1cc(OC)c2c(c1)c(=O)oc1c2cc(OC)c2c(O)ccc([C@H]3O[C@H]([C@H](C)O)[C@H](O)[C@H]3O)c21 [TCMDC-141972]	49.56%	
CC(=O)Nc1ccc(OCCN(CC(F)(F)F)c2ccc(C#N)cc2C(F)(F)F)cc1 [TCMDC-135848]	17.4%	
NC(N)=NC(=O)Nc1cc(Br)c(Cl)c(Br)c1 [TCMDC-137464]	72.05%	
CCC1(C)CC(CCNCc2ccccc2O)(c2ccc(F)cc2)CCO1 (stereo not drawn) [TCMDC-124006]	-8.682%	
COc1ccc(CC(C)NCC(O)c2cccc(Cl)c2F)cc1 (stereo not drawn) [TCMDC-131488]	21.97%	
COc1cc(NC(=O)/C=C/c2cc3ccccc3n2C)ccc1OCCN(C(C)C)C(C)C [TCMDC-139900]	118%	
Cc1ccc(CC(C)NCC(O)c2cccc(C(F)(F)F)c2)cc1 (stereo not drawn) [TCMDC-131450]		20.44%
Cc1ccc(CC(C)(C)NCC(O)c2cccc(C(F)(F)F)c2)cc1 (stereo not drawn) [TCMDC-131445]	-8.892%	
CC[C@H]1CN2CC[C@H]1C[C@@H]2[C@@H](O)c1ccnc2ccccc12 [TCMDC-125880]	69.34%	
CCCN(CCC)CCOC(=O)C(OCC)(c1ccccc1)c1ccccc1 [TCMDC-131392]	-25.5%	
COc1ccc2[nH]cc(C3=CCN(Cc4ccccc4)CC3)c2c1 [TCMDC-139048]	-90.48%	
CC(Cc1ccc(SC(C)(C)C)cc1)NCC(O)c1cccc(Cl)c1 (stereo not drawn) [TCMDC-131492]	-3.8%	
CC(C)N(C)C(=O)n1cnc(S(=O)(=O)C2CC3CCC2C3)n1 (stereo not drawn) [TCMDC-134379]	65.83%	
O=C(NC1CCC(CN2CCC(c3c[nH]c4ccccc34)CC2)CC1)C1(O)c2ccccc2-c2ccccc21 (stereo not drawn) [TCMDC-139901]	25.48%	
Cc1nc2ccccn2c1C1(O)C(=O)Nc2c(Cl)cc(Cl)cc21 (stereo not drawn) [TCMDC-124526]	6.508%	
COc1ccc(CC(C)NCC(O)c2ccc(Cl)c(Cl)c2)cc1 (stereo not drawn) [TCMDC-131514]	0.9057%	

— article PMC4552634, “A New Set of Chemical Starting Points with Plasmodium falciparum Transmission-Blocking Potential for Antimalarial Drug Discovery” (PLoS ONE, 2015)
